An excerpt weighted towards active compounds, which were near 12% of everything screened.
PLK1 PBD block – PLK1 (human) polo-box domain binding inhibition; P53350; Plk1 PBD binding of FITC phosphopeptide, fluorescence polarization; Potency, µM, inactives show max response, negative = inhibition, usual class: inhibitors; 360,000 compounds, 2.8% hits; further: potency means the concentration at half of the fitted maximal effect; series mostly up to about 57 µM; on the % scale 0 is the no-effect control and ±100 the full control effect; nearly all actives have a fitted effect of over 65% in size
JMJD2A Tudor inh – inhibitors of human JMJD2A Tudor domain; AlphaScreen JMJD2A-Tudor / H3K4me3 peptide binding; O75164; Potency, µM (doses to about 114 µM), without a hit: at the highest dose activity change, negative = inhibition, most hits filed as inhibitors; 390,000 compounds, 4.4% hits; AID 504339; further: potency means the concentration at half of the fitted maximal effect; on the % scale 0 is the no-effect control and ±100 the full control effect; nearly all actives have a fitted effect of over 50% in size
HP1b chromo inh – HP1-beta chromodomain-methylated histone interaction inhibition. Potency, µM (series often up to 114 µM), inactives show at the top dose activity change, negative = inhibition, actives largely listed as inhibitors. 390,000 compounds, 0.56% hits. P83916. AlphaScreen HP1-beta / biotin-H3K9me3 peptide binding; further: potency means the concentration at half of the fitted maximal effect; nearly all actives have a fitted effect of over 70% in size
Target sequence (P83916 whole entry, looked up): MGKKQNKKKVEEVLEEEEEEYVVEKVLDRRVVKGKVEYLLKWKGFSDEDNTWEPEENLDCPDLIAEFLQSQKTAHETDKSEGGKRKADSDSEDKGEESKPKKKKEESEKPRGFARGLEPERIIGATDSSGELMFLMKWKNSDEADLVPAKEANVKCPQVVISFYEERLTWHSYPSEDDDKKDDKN
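Compound inhibition of the preformed complex between 50 nM HP1-beta and 50 nM biotinylated H3K9me3 peptide was read by AlphaScreen. Buffer was PBS pH 7.4 with 0.01% Tween-20. Incubations ran 30 min at room temperature, with 10 ug/mL donor/acceptor beads.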
PI5P4Ka inh – inhibitors of human PI5P4K alpha; P48426; PI5P4Kalpha enzyme, ADP-Glo luminescence, 60 min; active compounds read low; max response, %; 330,000 compounds, 1.2% hits; active means max response of -50% or lower; inconclusive means between -30% and -50%; inactive means -30% or higher; further: value at the top dose of about 77 µM; on the % scale 0 is the no-effect control and ±100 the full control effect
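Quantitative HTS of the MLSMR library against PI5P4Kalpha with substrate. ATP added last at 5 microM final; room temperature, 60 minutes. Remaining ATP depleted, ADP converted and read as luminescence.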
BAZ2B inh – BAZ2B (human) inhibition; 360,000 compounds, 4.4% hits; Q9UIF8; AlphaScreen BAZ2B-H3K14Ac peptide displacement; AID 504333; Potency, µM (titrated, usually from 114 µM), for the others: at the highest dose activity change, negative = inhibition, most hits filed as inhibitors; further: potency means the concentration at half of the fitted maximal effect; on the % scale 0 is the no-effect control and ±100 the full control effect; nearly all actives have a fitted effect of over 60% in size
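In this displacement format the biotinylated H3(5-23) peptide acetylated at Lys14 serves as ligand at 50 nM, with BAZ2B at 50 nM in PBS pH 7.4 containing 0.01% Tween-20. Donor and acceptor beads are 10 ug/mL final.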
G9a block – inhibitors of human histone lysine methyltransferase G9a; 350,000 compounds, 8.8% hits; Potency, µM (titrated, usually from 102 µM), without a hit: top-dose activity, negative = inhibition, most hits filed as inhibitors; Q96KQ7; G9a H3K9 monomethylation, AlphaScreen, 2 h; further: potency means the concentration at half of the fitted maximal effect; on the % scale 0 is the no-effect control and ±100 the full control effect; nearly all actives have a fitted effect of over 75% in size
Target sequence (Q96KQ7 913-1193 limits assumed): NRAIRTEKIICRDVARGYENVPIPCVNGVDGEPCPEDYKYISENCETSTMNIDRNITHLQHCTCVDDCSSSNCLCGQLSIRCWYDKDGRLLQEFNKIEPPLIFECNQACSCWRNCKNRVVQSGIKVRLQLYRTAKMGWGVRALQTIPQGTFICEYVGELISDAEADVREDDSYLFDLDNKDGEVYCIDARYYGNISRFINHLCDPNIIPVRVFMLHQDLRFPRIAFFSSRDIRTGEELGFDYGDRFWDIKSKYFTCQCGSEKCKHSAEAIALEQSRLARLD
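G9a (20 nM) was preincubated 15 min with compound, then reacted 2 h at room temperature with 500 nM biotin-H3K9 peptide and 20 µM SAM. Monomethyl-H3K9 detected by AlphaScreen using anti-H3K9me1 antibody.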
* = called active by the depositor; ? = inconclusive; / = not tested or not shown; [ ] = remark or other dose. Unless noted, the call rests on the fitted dose curve; in most records, active means well fitted curve in the direction sought with a large enough effect; inconclusive means small, poorly fitted or top-dose-only effect, or another doubt; inactive means no such curve, though single readings can be large; an effect the other way counts as inactive or inconclusive.

SMILES	PLK1 PBD block	JMJD2A Tudor inh	HP1b chromo inh	PI5P4Ka inh	BAZ2B inh	G9a block
CC1=C([N+](=O)[O-])C(c2ccc(Cl)cc2)NC(=O)N1C (stereo not drawn)	3µM*	20µM*	-13%	?	3%	/
Cc1ccc(C)c(N2CCN(C(=O)Nc3cn(CC(C)C)c(=O)c4ccccc34)CC2)c1	/	-29%	24%	/	-19%[57.1 µM]	?
COc1cc(/C=C2/C(C)=C(C#N)c3nc(N)c(C#N)c(C)c32)ccc1OCC(=O)O	24µM*	-5%[11.4 µM]	-24%	-15	45µM*	/
COc1cccc(CNC(=O)C23CN(Cc4ccccc4)CC2C(c2ccc([N+](=O)[O-])cc2)=NO3)c1 (stereo not drawn)	-8%	?	14%	5	-37%	71µM*
Cn1c(=O)c2c(nc(SCC(=O)Nc3ccccc3F)n2Cc2ccccc2F)n(C)c1=O	/	-5%	36%	/	-28%	?
Cc1c(CCOC(=O)c2ccccc2)sc[n+]1Cc1ccccc1	-2%	-5%	54%	4	3%	-14%[59 µM]
CCn1c(=O)c(=O)[nH]c2cc(C(=O)NC3CCCC3)ccc21	30µM*	13µM*	-15%	-12	-2%	0%
CC(C)c1ccc(NC2CCCN(C(=O)c3cc(C(C)C)nc(N)n3)C2)cc1 (stereo not drawn)	27µM*	?	-9%	1	-24%	?
CCN1C(=NCCCOC(C)C)N[C@@H](CCc2ccccc2)[C@H](C(=O)NCCCOC(C)C)[C@H]1C	24µM*	?	-11%	-3	-5%	/
O=C(N/N=C/c1cc([N+](=O)[O-])ccc1O)c1ccncc1	-2%	22µM*	43%	-12	10µM*	/
COc1cc(C2/C(=C(\O)c3ccc4c(c3)CC(C)O4)C(=O)C(=O)N2CC2CCCO2)cc(OC)c1OC (stereo not drawn)	-3%	-3%	20%	27	?	50µM*
CN1CCN(C(=O)CCN2C(=O)/C(=C\c3ccc(Cl)cc3)SC2=S)CC1	-19%	-28%	11%	-12	-34%	-11%
CCCS(=O)(=O)c1nc(S(=O)(=O)c2ccc(C)cc2)c(N2CCc3ccccc3C2)s1	-4%	-10%	28%	2	24%	35µM*
O=C(COC(=O)c1cc([N+](=O)[O-])ccc1NCCO)Nc1cccc(S(=O)(=O)N2CCCC2)c1	-15%	?	-19%	-1	-7%	45µM*
Cc1ccc(OCCCN2CCOCC2)cc1	-20%	10µM*	?	6	?	40µM*
Cc1cc(C(=O)Nc2nc(-c3ccccn3)cs2)ccc1[N+](=O)[O-]	?	-29%	11%	-24	28µM*	40µM*
CCOC(=O)C(NCCCO)c1ccccc1 (stereo not drawn)	-8%	2.5µM*	?	/	-22%	50µM*
CCOc1ccc(CN2CCSCC2)cc1	10%	3.5µM*	?	-6	?	?
COc1ccc(C2=NN(C(=O)CCC(=O)O)C(c3ccc(OC)cc3)C2)cc1 (stereo not drawn)	-1%	-18%	37%	-2	4%	/
CCOC(=O)c1cc(C(=O)OCC)c(=O)[nH]c1C	-9%	-10%	14%	-9	26%	24%
COc1cc(C(c2sc3nc(C)nn3c2O)N2CCC3(CC2)OCCO3)cc(OC)c1OC (stereo not drawn)	3µM*	?	?	-50*	-19%	-26%
O=C(CN1C(=O)NC2(CCCC2)C1=O)N1CCN(S(=O)(=O)c2ccccc2)CC1	-8%	-6%	60%	-5	/	12%
COc1ccccc1C(=O)NNC(=O)c1cccc(C)c1	17µM*	?	-15%	-19	0%	/
Cc1ccc([N+](=O)[O-])cc1S(=O)(=O)N1CCCC1	-12%	-8%	7%	-7	5%	?
CC(C)(C)OC(=O)N1C2C=CC1C1=COCCN1C2=O (stereo not drawn)	/	-9%	32%	/	/	/
Cc1ccc(-c2cc(C(=O)N3CCCCC3)c3ccccc3n2)cc1C	-8%	-5%	36%	8	17%[57.1 µM]	-3%
COc1cc(C2C=C(C34CC5CC(CC(C5)C3)C4)NC(=S)N2)cc(OC)c1OC (stereo not drawn)	-16%	-27%	22%	-1	-39%	-30%[12.7 µM]
CCCCOc1ccc(C(=O)NCCS(=O)(=O)N2CCN(c3ccccc3OC)CC2)cc1	/	-23%	22%[57 µM]	/	-16%	-5%[59 µM]
Cc1ccc(S(=O)(=O)CCc2nnc(NC(=O)c3cnccn3)s2)cc1	-4%	?	25%	-6	-2%	?
